LDHA block: qHTS assay for inhibitors of human lactate dehydrogenase. L-lactate dehydrogenase A chain (Homo sapiens), P00338. purified LDHA, NADH/diaphorase-resazurin fluorescence; hits give low values. activity change, % (values are at about 110 or 230 µM). hit rate 0.15% among 480,000; in the data active = activity change below about -30%; inconclusive = mostly about -25% to -30%;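 also: plate controls were DMSO wells for no effect and wells without enzyme for full effect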
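Human LDH5 at 2 nM final in Tris HCl pH 7.4 with 0.06 mM NADH and 0.2 mM pyruvate, reacted 5 minutes at room temperature. Remaining NADH coupled via diaphorase/resazurin; resorufin fluorescence read at 0 and 20 minutes, normalized to enzyme-free and DMSO wells.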
IL1B secr inh: qHTS for Inhibitors of Inflammasome Signaling: IL-1-beta AlphaLISA Primary Screen; THP-1 LPS/ATP IL-1B secretion, AlphaLISA, 16 h; hits give low values; activity change, % at 57.5 µM; hit rate 4.7% among 360,000; AID 743279, 2014; in the data active = activity change below about -50%; inconclusive = mostly about -30% to -49%
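Secreted IL-1B measured by AlphaLISA bead assay after 16 h compound exposure of THP-1 cells; compounds (final up to 57.5 uM) added 1 h before LPS (250 ng/mL) and ATP (1.25 mM) stimulation; lower signal means less secretion.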
RORg inh: qHTS for inhibitors of ROR gamma transcriptional activity | Potency, µM (highest dose often 53.6 µM), for the others: at the top dose activity change, negative = inhibition, hits mostly inhibitors | Nuclear receptor ROR-gamma (Mus musculus), P51450 | Drosophila S2 Gal4-RORgamma UAS-luciferase reporter, 20 h | hit rate 5.4% among 310,000 | AID 2551, 2010; also: potency is read from the fitted curve at half-maximal effect; nearly all actives have a fitted effect of over 60% in size
Target sequence (P51450 whole entry, looked up, the tested form may be a part): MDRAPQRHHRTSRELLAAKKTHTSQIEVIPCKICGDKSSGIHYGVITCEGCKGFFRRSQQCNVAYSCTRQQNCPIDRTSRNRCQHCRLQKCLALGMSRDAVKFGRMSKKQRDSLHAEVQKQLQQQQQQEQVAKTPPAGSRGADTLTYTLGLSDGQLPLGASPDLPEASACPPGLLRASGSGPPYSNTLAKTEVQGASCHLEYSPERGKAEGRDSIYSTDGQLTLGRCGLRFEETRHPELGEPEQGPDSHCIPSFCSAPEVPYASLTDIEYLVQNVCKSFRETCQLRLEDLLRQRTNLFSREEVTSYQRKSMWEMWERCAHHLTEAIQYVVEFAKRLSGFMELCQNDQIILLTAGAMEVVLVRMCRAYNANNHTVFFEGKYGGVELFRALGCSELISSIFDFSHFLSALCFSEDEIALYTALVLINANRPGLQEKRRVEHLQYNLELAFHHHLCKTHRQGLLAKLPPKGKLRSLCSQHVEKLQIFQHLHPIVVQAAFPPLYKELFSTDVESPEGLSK
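A Gal4/UAS one-hybrid system in insect cells: metallothionein-promoter Gal4–ROR gamma fusion plus Photinus luciferase reporter. Copper sulfate 700 uM final, 20 hr ambient incubation, luminescent detection after 10 min with reagent.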
Gal4-VP16 FLuc: VP16 counterscreen qHTS for inhibitors of ROR gamma transcriptional activity. Drosophila S2 Gal4-VP16 UAS-luciferase, luminescence, 20 h. Potency, µM (top dose mostly 53.6 µM), for the others: at the highest dose activity, negative = inhibition, usual class: inhibitors. hit rate 3.5% among 310,000;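 also: Gal4-VP16 expression switched on by copper sulfate through the metallothionein promoter; potency is read from the fitted curve at half-maximal effect; nearly all actives have a fitted effect of over 50% in size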
DT40 TDP1 CPT: qHTS for Inhibitors of human tyrosyl-DNA phosphodiesterase 1 (TDP1): qHTS in cells in presence of CPT; chicken DT40 Tdp1-/-;hTDP1 cells + 20 nM CPT, ATP luminescence, 48 h; Potency, µM (highest dose often 46.2 µM), inactives show at the highest dose activity change, negative = growth inhibition, most hits filed as inhibitors; hit rate 12% among 420,000; also: potency is read from the fitted curve at half-maximal effect; nearly all actives have a fitted effect of over 55% in size
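Cell growth measured by CellTiter-Glo luminescence after a minimum 48 h, 37 C compound exposure with 20 nM CPT in Tdp1-knockout DT40 cells stably expressing hTDP1, seeded 400/well; qHTS titration format.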
TDP1 cell noCPT: qHTS for Inhibitors of human tyrosyl-DNA phosphodiesterase 1 (TDP1): qHTS in cells in absence of CPT; DT40 Tdp1-/- hTDP1 cells, no CPT, ATP luminescence, 48 h; Potency, µM (series often up to 46.2 µM), inactives show at the top dose activity change, negative = growth inhibition, hits mostly inhibitors; hit rate 15% among 420,000; AID 686978, 2013; also: potency is read from the fitted curve at half-maximal effect; nearly all actives have a fitted effect of over 55% in size
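DT40 Tdp1-/-;hTDP1 cells, no CPT (DMSO vehicle only), 400 cells/well; compounds pin-transferred; ≥48 hr, 37 °C; CellTiter-Glo 30 min RT dark, luminescence read.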
Active calls of the source: *. This is a sample that favours compounds with a hit; in the whole collection about 18% have one here. Unless noted, calls follow the shape of the dose curve; as a rule, active = well fitted curve in the direction sought with a large enough effect; inconclusive = small, poorly fitted or top-dose-only effect, or another doubt; inactive = no such curve, though single readings can be large; an effect the other way counts as inactive or inconclusive. Unless noted, % is scaled to controls: 0 for no effect and ±100 for the full control effect.

`COc1cccc(CNCCO)c1OCc1ccc(Cl)cc1` gave LDHA block -7.1, IL1B secr inh -4.4, RORg inh 10.4%, Gal4-VP16 FLuc -0.1%, DT40 TDP1 CPT inconclusive and TDP1 cell noCPT -29.8%.
Screening Cc1cccc(NC(=O)CN2CCN(C(=O)NCc3ccccc3Cl)CC2)c1C returned LDHA block -0.4.
For Cc1ccc2c(CSc3ncn[nH]3)cc(=O)oc2c1C the results were LDHA block -6.9.
Screening CCCCC(=O)Nc1c(S(=O)(=O)c2ccc(F)cc2)c(C)c(C)n1CCOC returned LDHA block -2.3.
`C#CCOCCOCCOCCNc1nc(N2CCN(C(=O)CCCCCCCCCCNC(=O)[C@H](CCCCN)n3cc(CCO)nn3)CC2)nc(N2CCN(C(=O)CCCCCCCCCCNC(=O)[C@H](CCCCN)n3cc(C[C@@H](C)CC)nn3)CC2)n1` gave LDHA block -1.4, IL1B secr inh -20.5, DT40 TDP1 CPT inconclusive and TDP1 cell noCPT inconclusive.
Screening COc1ccc(C(=O)Nc2ccccc2C(=O)NCc2cccnc2)cc1OC returned LDHA block 1.6, IL1B secr inh -3.0, DT40 TDP1 CPT 3.1% and TDP1 cell noCPT -8.7%.
C/C(=N\NC(=O)C1CCCCC1)c1ccc(NC(=O)c2ccc(Cl)s2)cc1 was read as LDHA block 1.5.
CCCc1nnc(NC(=O)c2cc(=O)c3cc(C)ccc3o2)s1 was read as LDHA block -0.3.
`N#C/C(=C/c1ccccc1OC(F)F)C(=O)O` gave LDHA block 6.4.
For CC1(C(=O)NCc2cccs2)Cc2c(-c3ccc(C(N)=O)cc3)ccnc2O1 (stereo not drawn) the results were LDHA block -10.5, IL1B secr inh 42.5, DT40 TDP1 CPT 2.59µM* and TDP1 cell noCPT 3.26µM*.
CCN1C(=O)c2cccc3c(S(=O)(=O)Nc4ccc(OC)cc4OC)ccc1c23 was read as LDHA block -0.3, IL1B secr inh 21.2, RORg inh inconclusive, Gal4-VP16 FLuc 17.8µM*, DT40 TDP1 CPT inconclusive and TDP1 cell noCPT inconclusive.
CCOc1ccc(NC(=O)c2c(NC(=O)CN3CCN(C)CC3)sc3c2CCC3)cc1 was read as RORg inh 41.6% and Gal4-VP16 FLuc -0.5%.
`CN(C)c1ccc2c(c1)OC(N)=C(C#N)C2c1cccc(F)c1` (stereo not drawn) gave LDHA block 13.1, IL1B secr inh -21.5, RORg inh 2.6%, Gal4-VP16 FLuc -10.0%, DT40 TDP1 CPT 0.0206µM* and TDP1 cell noCPT 0.0206µM*.
For CCCSc1ncc(Cl)c(C(=O)Nc2ccc(S(=O)(=O)N3CC(C)OC(C)C3)cc2)n1 (stereo not drawn) the results were LDHA block -3.6, IL1B secr inh 2.3, RORg inh 31.5%, Gal4-VP16 FLuc 0.0%, DT40 TDP1 CPT inconclusive and TDP1 cell noCPT 16.4µM*.
COC(=O)CCC1CCCCC12OCCO2 (stereo not drawn) was read as LDHA block 17.1.
Screening CC1CC(C)CN(S(=O)(=O)c2ccc(NC(=O)CN3CCCCCC3)cc2)C1 (stereo not drawn) returned LDHA block -1.6, IL1B secr inh -53.4*, DT40 TDP1 CPT 16.4µM* and TDP1 cell noCPT 20.6µM*.
Cc1c2cnn(CC(=O)NCc3ccc(F)cc3)c(=O)c2c(C)n1Cc1cccc(Cl)c1 was read as LDHA block -5.8, DT40 TDP1 CPT 4.11µM* and TDP1 cell noCPT 4.11µM*.
`CN(Cc1ccccc1)C(=O)c1cccc(NC(=O)Cc2cccc([N+](=O)[O-])c2)c1` gave LDHA block 1.6, IL1B secr inh inconclusive, DT40 TDP1 CPT inconclusive and TDP1 cell noCPT 23.1µM*.

Screens from PubChem.
